From publication PMC4336329 (PLoS ONE, 2015)
Hit rate of the full screen: of about 310,000 compounds, about 2,200 (0.71%) showed an effect of 50% or more. The effect is printed as a negative number. The entries come from a sample that favours strong results as a whole.

biological target: human ether-à-go-go-related gene (hERG) potassium channel (human, UniProt Q12809); assay: primary screen, population patch clamp on CHO cells stably expressing hERG; higher = less effect of the substance
Sequence (Q12809 whole entry, looked up): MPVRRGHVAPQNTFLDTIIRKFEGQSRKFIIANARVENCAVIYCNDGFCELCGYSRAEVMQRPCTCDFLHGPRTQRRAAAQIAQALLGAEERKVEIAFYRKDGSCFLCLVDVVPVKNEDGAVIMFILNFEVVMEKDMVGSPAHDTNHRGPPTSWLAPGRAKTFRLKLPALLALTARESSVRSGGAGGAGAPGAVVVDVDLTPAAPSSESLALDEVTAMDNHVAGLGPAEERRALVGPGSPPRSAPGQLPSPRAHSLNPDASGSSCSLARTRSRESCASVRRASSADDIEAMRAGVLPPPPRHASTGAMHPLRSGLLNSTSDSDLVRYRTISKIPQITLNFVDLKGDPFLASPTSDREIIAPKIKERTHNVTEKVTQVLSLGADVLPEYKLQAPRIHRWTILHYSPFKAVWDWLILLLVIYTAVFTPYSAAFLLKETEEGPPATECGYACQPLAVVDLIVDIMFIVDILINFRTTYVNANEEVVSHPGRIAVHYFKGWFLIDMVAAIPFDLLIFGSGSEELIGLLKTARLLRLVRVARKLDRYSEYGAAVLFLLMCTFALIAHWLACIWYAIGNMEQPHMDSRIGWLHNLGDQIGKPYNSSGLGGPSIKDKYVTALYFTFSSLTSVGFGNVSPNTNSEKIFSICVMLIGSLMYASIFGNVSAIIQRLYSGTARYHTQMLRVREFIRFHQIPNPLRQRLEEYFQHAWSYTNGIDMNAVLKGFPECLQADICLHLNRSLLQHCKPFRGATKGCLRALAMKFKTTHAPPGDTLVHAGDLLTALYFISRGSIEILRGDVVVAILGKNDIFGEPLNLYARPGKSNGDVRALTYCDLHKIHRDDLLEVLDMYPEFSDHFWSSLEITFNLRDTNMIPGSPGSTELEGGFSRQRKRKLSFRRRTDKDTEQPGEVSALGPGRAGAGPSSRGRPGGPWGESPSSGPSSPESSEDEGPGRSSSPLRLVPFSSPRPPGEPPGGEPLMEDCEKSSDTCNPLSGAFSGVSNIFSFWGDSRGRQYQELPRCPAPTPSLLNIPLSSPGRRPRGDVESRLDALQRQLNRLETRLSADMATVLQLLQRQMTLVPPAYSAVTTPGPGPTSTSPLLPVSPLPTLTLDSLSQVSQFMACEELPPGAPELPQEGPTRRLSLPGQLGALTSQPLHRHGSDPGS

SMILES | hERG current change (%, negative = inhibition) at 1uM [%]
Cc1ccc(C(=O)CN2C(=O)NC3(CCOc4ccccc43)C2=O)s1 (centres unmarked) | 2.46
O=C(NC(=S)Nc1ncc(Br)cc1Br)c1cncc(Br)c1 | 4.04
COc1ccccc1N1CCN(Cc2ccc(F)cc2)CC1 | 6.42
CCOc1ccc(-c2nc(CN3CCCC(C(=O)N4CCOCC4)C3)c(C)o2)cc1 (centres unmarked) | -5.79
CCOCCCN(C)C1CCN(C(=O)c2oc3ccccc3c2NC(=O)c2ccc([N+](=O)[O-])cc2)CC1 | -85.2
CCn1c(SCC(=O)N2CCCC2)nc2ccccc2c1=O | -7.76
O=[N+]([O-])c1ccc(-n2nncc2-c2ccccc2)cc1 | 0.0452
COc1ccc(CNCCC(c2ccccc2)c2ccc3c(c2)OCO3)cc1.Cl (centres unmarked) | -68.7
CC(=O)Nc1ccc(OC(=O)c2cc3cc(Br)cc(Br)c3oc2=O)cc1 | 5.16
OCCC1CN(Cc2cccn2-c2ccccn2)CCN1Cc1ccccc1 (centres unmarked) | -61.4
Cc1ccc(/C=C(\NC(=O)c2ccccc2)C(=O)NCCN2CCOCC2)o1 | 1.36
CCC(C)(C)NC(=O)C(c1ccc(OC)cc1)N(Cc1ccco1)C(=O)CCC(=O)Nc1cc(C)on1 (centres unmarked) | 4.86
CN1N=C(C(=O)NC2CCCc3c2cnn3-c2ccc(F)cc2F)CCC1=O (centres unmarked) | 6.91
COc1ccccc1NC(=S)N1CCN(C/C=C/c2ccccc2)CC1 | 7.29
CCOC(=O)N1CCC(N2CCCC(C(=O)c3ccc4cc(OC)ccc4c3)C2)CC1 (centres unmarked) | -55.1
COc1ccc(CCNC(=O)CN(C2CCCCC2)S(C)(=O)=O)cc1 | 4.21
CSc1ccccc1OCc1cc(C(=O)NC2CCc3ccccc32)no1 (centres unmarked) | 17.2
CS(=O)(=O)Cc1cccc(C(=O)NC2CCSc3ccccc32)c1 (centres unmarked) | 16.3
CN(C)[C@@H]1CCC[C@H]1OC(=O)C(c1ccccc1)c1ccccc1 | -40.2
COC(=O)c1[nH]c2ccc(C)cc2c1NC(=O)C(C)N1CCN(C2CCCCC2)CC1 (centres unmarked) | -81
COc1ccc2c3c(c(=O)oc2c1OCC(=O)O)CCCC3 | 23.8
C=CCOc1ccccc1CN1CCC(Oc2ccc(C(=O)N3CCCCC3)cc2)CC1 | -3.91
CC(=O)NCCC(=O)N(C)CC1CCN(CCc2cccc(C(F)(F)F)c2)CC1 | 12.5
Cc1ccc(NC(=O)Nc2cccn(Cc3c(F)cccc3Cl)c2=O)cc1 | 13.2

SMILES | hERG current change (%, negative = inhibition) at 1uM [%]
Cc1nc(CCl)cc(=O)[nH]1 | 4.26
CCCCCn1c(=NC(=O)c2ccco2)c(C(=O)OCC)cc2c(=O)n3ccccc3nc21 | -30.9
CCOc1ccc(N2CC(C(=O)N3CCN(c4ccccn4)CC3)CC2=O)cc1 (centres unmarked) | -9.35
Cc1cc2oc(=O)cc(CN3CCN(Cc4ccccc4)CC3)c2cc1O | -12.5
Fc1ccc(Cn2nnnc2C(c2cccs2)N2CCCCCC2)cc1 (centres unmarked) | 0.84
COc1cccc(C2=NOC(C(=O)Nc3cccnc3Cl)C2)c1OC (centres unmarked) | 14.2
O=C(CN1CCC(n2nnc3cc(C(F)(F)F)ccc32)CC1)NCc1cccs1 | -56.9
Cc1ccc(S(=O)(=O)N2CCN(C(=O)CSc3ncc(C(F)(F)F)cc3Cl)CC2)cc1 | 11.1
CC1(C)Cc2c(cnn2-c2ccc(F)cc2)C(NC(=O)C(C)(C)O)C1 (centres unmarked) | 12.6
CCOC(=O)C1CCN(CC(O)COCc2ccc(Cl)cc2)CC1.Cl (centres unmarked) | -58.6
Cc1ccc(Nc2nc(N)nc(CN3CCN(Cc4ccccc4)CC3)n2)cc1Cl | -24.5
CCNc1nc(SCC(=O)OC)nc(N(C)C)n1 | -1.18
CCOC(=O)N/N=C/c1cccnc1 | 5
O=c1c2c(-c3cccs3)csc2ncn1-c1ccc(Br)cc1 | -2.84
O=C(NC1CCCCC1)N(C1=NCCCCC1)c1ccc(Br)cc1 | 13.1
Cc1ccc2[nH]c(=O)c(CN(CCCN(C)C)C(=O)Nc3ccc(F)cc3)cc2c1 | -37
C[n+]1c2n(c3ccccc31)N=C(c1cc(C(C)(C)C)c(O)c(C(C)(C)C)c1)CS2.[Br-] | -63.5
CCCCNC(=O)C1C2C=CC3(CN(Cc4ccc(C)cc4)C(=O)C13)O2 (centres unmarked) | 13.1
O=C1N(c2ccc(Cl)cc2)C(c2cccnc2)N2CCCN12 (centres unmarked) | 6.95
Cc1nc2ccccc2cc1C(=O)Nc1ccccc1Cl | 3.5
CCn1c(SCC(=O)Nc2nc(C)cs2)nnc1-c1ccoc1C | 10.4
COc1ccc(Nc2nc(C)nc3c2nnn3Cc2ccccc2)cc1OC | 4.84
CSCC(=O)N1CCCC(N2CCN(c3ccc(F)cc3)CC2)C1 (centres unmarked) | 0.918
Cc1cccn2c(=O)c3cc(C(=O)NCc4cccnc4)c(=N)n(C(C)C)c3nc12 | -67.3

SMILES | hERG current change (%, negative = inhibition) at 1uM [%]
COC(=O)c1sc(S(=O)(=O)N2CCC(C(N)=O)CC2)c(C(=O)OC)c1C | -10.8
Cc1ccc(C(=O)N/C(=C\c2ccc(-c3ccccc3[N+](=O)[O-])o2)C(=O)NCCCN(C)C)cc1 | -14.9
CCCCOC(=O)C[N+](C)(C)CCOC1CC2CCC1(C)C2(C)C.[Br-] (centres unmarked) | -4.93
Cc1nn2c(NCCOCCO)c3c(nc2c1-c1ccccc1)CCC3 | -9.29
CCn1c(SCC(=O)Nc2nc(C)c(C)s2)nnc1-c1cccs1 | -62.5
Cc1cccc(C(=O)O/N=C(\N)CS(=O)(=O)c2ccccc2)c1 | 5.74
O=C(OCc1cc(=O)n2c(n1)sc1ccccc12)c1ccc(O)cc1 | 17.3
Nc1ccccc1C(=O)NCc1ccccc1 | 1.59
COc1ccc(C(CCN2CCCC2)c2c(O)cc(OC)cc2OC)cc1 (centres unmarked) | -21.1
COC(=O)C(Cc1ccc(OC(=O)c2ccc(C(F)(F)F)cc2)cc1)N1Cc2ccccc2C1=O (centres unmarked) | 13.8
CCOC(=O)c1c2ccc(OCC(=O)NN)cc2n2ccccc12 | 13.3
COc1ccc(NC(=O)CN2CCN(c3ccc(F)cc3)CC2)cc1 | 7.86
CC(C)(C)OC(=O)N1CCC(C(N)=O)CC1 | 5.04
CCOC(=O)C1(CCOc2ccccc2)CCN(Cc2ccc(O)c(OC)c2)CC1 | -69.9
O=C(CCn1c(=O)[nH]c2ccsc2c1=O)N1CCN(c2cccc(Cl)c2)CC1 | -6.52
Cc1ccccc1CNC1CCCCC1.Cl | 2.15
COCCn1c(=N)c(C(=O)NCCc2ccc(OC)cc2)cc2c(=O)n3cccc(C)c3nc21 | -95.4
CN(Cc1nc2ccccc2c(=O)[nH]1)C(=O)c1cccc(S(=O)(=O)N2CCCCCC2)c1 | 4.23
CN1CCN(C(=O)/C(=C/c2cccs2)NC(=O)c2ccco2)CC1 | -62.1
Cn1c(=O)[nH]c(=O)c2c1nc(SCCN1CCCCC1)n2Cc1ccccc1 | -81.6
Cc1ccc(CN2CCC(NC(=O)c3ccccc3)CC2)cc1 | -52.8
Cc1ccc(C(=O)N/C(=C\c2ccc(-c3cccc([N+](=O)[O-])c3)o2)C(=O)NCCCN(C)C)cc1 | -27.5
CCN1CCN(CCNC(=O)C2CCCN(Cc3nc(-c4cccc(Cl)c4)oc3C)C2)CC1 (centres unmarked) | 3.86
O=C1C=C(c2ccc3ncccc3c2)C[C@@H](c2ccc3c(c2)OCO3)C1 | 9.3

SMILES | hERG current change (%, negative = inhibition) at 1uM [%]
O=C(O)C(=O)O.O=C(c1ccccc1)N1CCN(Cc2ccccc2)CC1 | 2.81
CC[C@@]12C(=O)N(c3cccc(Br)c3)C(=O)N1[C@H](c1ccc(Cl)cc1)[C@@H]1C(=O)N(C3CCCCC3)C(=O)[C@@H]12 | 6.83
COc1ccc(C(=O)NCCCSC)cc1OC1CCN(C(C)C)CC1 | 13.4
O=C(Cc1csc(NC(=O)Nc2cccc(Cl)c2)n1)NCc1cccnc1 | -44.2
CCOC(=O)C(C)Oc1ccc(C2NC(=O)NC(C)=C2C(C)=O)cc1Br (centres unmarked) | 4.32
Cc1ccc(-n2cc(CN3CCC(CO)(Cc4cccc(C(F)(F)F)c4)CC3)cn2)cc1 | -64.3
OCC1(Cc2ccccc2)CCN(Cc2cnn(-c3ccccc3F)c2)CC1 | -4.22
CC(=O)c1c(C)nn(CCC(=O)O)c1C | 12.2
OCCC1CN(Cc2cccc3nccnc23)CCN1C1CCCC1 (centres unmarked) | 3.17
COc1ccc(C)cc1S(=O)(=O)N(CC(=O)N1CCCC1)c1ccccc1 | 4.54
CCC(=O)N1CCN(CCN=CC2=C(O)CC(c3ccc(OC)cc3)CC2=O)CC1 (centres unmarked) | 8.12
O=C(CN1CCN(C(=O)c2ccccc2F)CC1)Nc1ccc(Br)cc1 | -56.5
O=C(c1cccc(Cl)c1)N1CCC(c2nc3ccccc3[nH]2)CC1 | -0.145
CSc1n[nH]c(NC2=CC(=O)CCC2)n1 | 15
CC1CN(C(=O)c2c([N+](=O)[O-])cnn2C)CC(C)O1 (centres unmarked) | 1.78
CCCn1c(N)c(N(CCOC)C(=O)c2ccc(F)cc2)c(=O)[nH]c1=O | 12.9
Cc1cc(C)c(S(=O)(=O)NCC2CCC(C(=O)NCCCN3CCC(C)CC3)CC2)c(C)c1 (centres unmarked) | -52.9
COc1ccc(NC(=O)CN2CCN(S(=O)(=O)c3ccc(F)cc3)CC2)cc1Cl | 7.03
CCn1c(SCC(=O)Nc2cc(NC(C)=O)ccc2OC)nnc1-c1cccnc1 | 7.42
CCOC(=O)C1(CC2CC2)CCN(Cc2cnc(-c3ccc(OC)cc3)nc2)CC1 | 11.7
COc1ccc(C(CCN)c2ccc3c(c2)OCO3)cc1 (centres unmarked) | 13.6
CCOC(=O)c1oc2ccccc2c1CSc1nnnn1-c1ccc(C)cc1 | 5.36
COC(=O)c1ccc(N2CCOCC2)c(NC(=O)c2cccs2)c1 | 0.514
